{
  "source": "PubChem BioAssay AID1063",
  "about": "(University of Pittsburgh Molecular Library Screening Center, 2008)",
  "note": "Among all 200,000 compounds or so, about 18,000 (9%) were called active. This is one part of a sample in which actives are shown more often than they occur. Unmarked numbers belong to inactive results. Cut-off read from the data, not from the text of the source: active = inhibition above about 50%; inactive = the rest.",
  "data": [
    {"assay": "Leishmania major promastigote growth inhibition, primary screen (AID 1063);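 note: promastigotes grown with compound for 44 hours at 28 °C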", "details": "Leishmania major promastigotes, resazurin fluorescence viability; at 10 µM; stronger effect = higher value", "values": [
      {"smiles": "CC1(C)NC(=O)N(CCOc2cccc(Oc3ccccc3)c2)C1=O", "inhibition": "-11.3%"},
      {"smiles": "Cc1ccc(Oc2cc(NC(=O)CCCn3nc(C)c([N+](=O)[O-])c3C)cc([N+](=O)[O-])c2)cc1", "inhibition": "98.4% (active)"},
      {"smiles": "O=C(CCCO)N/N=C/c1cc(Br)ccc1O", "inhibition": "12.7%"},
      {"smiles": "Cc1ccc(NCc2n[nH]c(=S)n2-c2ccccc2)cc1Cl", "inhibition": "-7.27%"},
      {"smiles": "CCOc1ccc(NC(=O)CCC(=O)N/N=C/c2ccc([N+](=O)[O-])s2)cc1", "inhibition": "96.6% (active)"},
      {"smiles": "COc1cccc(NC(=O)C(C)Oc2ccccc2)c1", "note": "(stereo not drawn)", "inhibition": "-5.27%"},
      {"smiles": "CCOC(=O)c1ccc(NC(=O)C2CC(=O)Nc3nc4ccccc4n32)cc1", "note": "(stereo not drawn)", "inhibition": "-4.72%"},
      {"smiles": "CCSC1=NCCN1C(=O)c1ccc(S(=O)(=O)N(CC)CC)cc1", "inhibition": "2.69%"},
      {"smiles": "CC(C)Cn1c(N)c(C(=O)NCc2cccs2)c2nc3ccccc3nc21", "inhibition": "40.8%"},
      {"smiles": "Cc1ccc(CN(Cc2cccnc2)C(=S)Nc2cccc(Cl)c2C)cc1", "inhibition": "21.5%"},
      {"smiles": "CC(NC(=S)Nc1ccc(OC(F)F)cc1)c1ccc(F)cc1", "note": "(stereo not drawn)", "inhibition": "36.8%"},
      {"smiles": "CCN(CC)CCN(C(=O)c1ccc(N2C(=O)CCC2=O)cc1)c1nc2cc3c(cc2s1)OCO3", "inhibition": "4.38%"},
      {"smiles": "OCC1(CCc2ccccc2)CCN(Cc2ccc3nsnc3c2)CC1", "inhibition": "88.2% (active)"},
      {"smiles": "CC1(C)CC(=O)C=C(N2CCOCC2)C1", "inhibition": "-0.57%"},
      {"smiles": "CCOc1ccc(NC(=O)CCC(=O)n2nc(C)cc2C)cc1", "inhibition": "-2.57%"},
      {"smiles": "Cc1noc(C)c1COc1ccc2ccc(=O)oc2c1", "inhibition": "-4.27%"},
      {"smiles": "c1csc(-c2nnc(COc3ccc4c(c3)OCO4)o2)c1", "inhibition": "5.84%"},
      {"smiles": "O=C(c1cccc(S(=O)(=O)N2CCCC2)c1)N(Cc1ccco1)C1CCS(=O)(=O)C1", "note": "(stereo not drawn)", "inhibition": "-2.42%"},
      {"smiles": "O=C(Cc1cc(=O)[nH][nH]1)N/N=C/c1ccccc1[N+](=O)[O-]", "inhibition": "-6.04%"},
      {"smiles": "CCN(CC)CCNc1ccc(Cl)cc1[N+](=O)[O-]", "inhibition": "52.1% (active)"},
      {"smiles": "Cc1cccc(C)c1NC(=O)C1(C)c2cccc[n+]2CC(=O)N1Cc1cccs1", "note": "(stereo not drawn)", "inhibition": "13.1%"},
      {"smiles": "CCOC(=O)CN/C=C(\\C#N)c1ccc(F)cc1", "inhibition": "-7.97%"},
      {"smiles": "CCc1n[nH]c(=S)n1/N=C/c1c[nH]c2ccc(Br)cc12", "inhibition": "11.7%"},
      {"smiles": "COc1ccc(NC(=O)c2sc(N)nc2-c2ccccc2)cc1", "inhibition": "2.6%"},
      {"smiles": "CC(=O)Nc1ccc(-c2csc(NC=C3C(=O)OC(C)(C)OC3=O)n2)cc1", "inhibition": "0.56%"},
      {"smiles": "COc1ccc(Cc2nnc(N/N=C/c3ccccc3O)[nH]c2=O)cc1OC", "inhibition": "97.4% (active)"},
      {"smiles": "Cn1c(-c2sc3cc(C(F)(F)F)cnc3c2-c2ccccc2)n[nH]c1=S", "inhibition": "84.1% (active)"},
      {"smiles": "CC(=O)Nc1nc(N(C)C)nc(N(C)C)n1", "inhibition": "2.36%"},
      {"smiles": "CCCn1c(NC(=O)C23CC4CC(CC(O)(C4)C2)C3)nc2ccccc21", "inhibition": "-1.31%"},
      {"smiles": "CC(=O)c1ccc(N2CCN(CC(=O)Nc3ccccc3N3CCOCC3)CC2)cc1", "inhibition": "12.9%"},
      {"smiles": "CCOC(=O)C1CCN(C(=O)C2CCN(S(=O)(=O)c3c(C)noc3C)CC2)CC1", "inhibition": "-2.98%"},
      {"smiles": "COc1ccc(C(=O)NCC(=O)N/N=C/c2ccc([N+](=O)[O-])s2)cc1OC", "inhibition": "97% (active)"},
      {"smiles": "O=C(NC1CCCCCC1)c1cccnc1Sc1ccc(Cl)cc1", "inhibition": "-4.38%"},
      {"smiles": "Cc1cccc(-c2nc3ccccc3c(=O)n2NC(=O)Cc2ccc(Cl)cc2)c1", "inhibition": "53% (active)"},
      {"smiles": "COc1cccc(NC(=S)N(CCc2c(C)[nH]c3ccccc23)Cc2ccco2)c1", "inhibition": "19.9%"},
      {"smiles": "NC(=O)N1CCc2ccccc21", "inhibition": "-6.03%"},
      {"smiles": "O=C(CCN1CCCCC1)N=Nc1c(O)[nH]c2ccccc12", "inhibition": "11.4%"},
      {"smiles": "CCOC(=O)c1sc(=S)n2c1[nH]c(=O)c1ccc(C(=O)OC)cc12", "inhibition": "-7.11%"},
      {"smiles": "COc1ccc(C2CC(c3cccs3)=NN2C(=O)CSc2nncs2)cc1OC", "note": "(stereo not drawn)", "inhibition": "8.19%"},
      {"smiles": "COc1ccc(C(=O)Nc2cccc(S(C)(=O)=O)c2)cc1", "inhibition": "-0.33%"},
      {"smiles": "Cc1noc(/C=C/N(C)C)c1S(=O)(=O)N1CCCC(C(=O)NCc2ccco2)C1", "note": "(stereo not drawn)", "inhibition": "-6.58%"},
      {"smiles": "CCc1nccn1S(=O)(=O)c1cccc([N+](=O)[O-])c1", "inhibition": "33.6%"},
      {"smiles": "O=C(COC(=O)C1CCCCC1)Nc1ccc([N+](=O)[O-])cc1", "inhibition": "-5.31%"},
      {"smiles": "CCc1ccc(OCC(=O)OCC(=O)c2c(N)n(C)c(=O)n(C)c2=O)cc1", "inhibition": "-8.87%"},
      {"smiles": "N#Cc1nc(Cc2ccccc2)oc1NCCc1ccccc1", "inhibition": "0.9%"},
      {"smiles": "CN(C)S(=O)(=O)c1cccc(NC(=O)COC(=O)C2(c3ccccc3F)CCCC2)c1", "inhibition": "28.6%"},
      {"smiles": "Cc1cc(OCCCC(=O)NCCN2C(=O)S/C(=C\\c3cccnc3)C2=O)ccc1Cl", "inhibition": "42.1%"},
      {"smiles": "O=C(N/N=C/c1ccc(O)cc1)/C(=C/c1ccc([N+](=O)[O-])cc1)NC(=O)c1ccccc1", "inhibition": "-2.54%"},
      {"smiles": "CN(CCc1ccccn1)C(=O)CCC1CCCN(Cc2ccccc2OC(F)F)C1", "note": "(stereo not drawn)", "inhibition": "67.9% (active)"},
      {"smiles": "O=C(CSc1nc2ccccc2[nH]1)N/N=C/C=C\\c1ccccc1[N+](=O)[O-]", "inhibition": "40.1%"},
      {"smiles": "CN(C)S(=O)(=O)c1cccc(NC(=O)COC(=O)c2cc(=O)[nH]c(=O)[nH]2)c1", "inhibition": "-5.88%"},
      {"smiles": "S=c1[nH]nc(-c2ccccc2)n1/N=C/c1c[nH]c2ccccc12", "inhibition": "54.7% (active)"},
      {"smiles": "O=C(Nc1cccc2ncccc12)C(Cl)(Cl)Cl", "inhibition": "-0.02%"},
      {"smiles": "O=C1NC(=O)C2C1C(c1ccc([N+](=O)[O-])cc1)=NN2Cc1ccccc1", "note": "(stereo not drawn)", "inhibition": "-2.02%"},
      {"smiles": "O=C(COC(=O)CNS(=O)(=O)c1ccccc1)NC12CC3CC(CC(C3)C1)C2", "inhibition": "1.38%"},
      {"smiles": "COc1cc(OC)cc(-c2nnc(SCC(=O)Nc3ccc(C(=O)O)cc3)s2)c1", "inhibition": "-10.5%"},
      {"smiles": "CN(C)CCCNC(=S)NCc1ccc(Cl)cc1", "inhibition": "-5.52%"},
      {"smiles": "CC1(C)CC(N(Cc2ccccc2)C(=O)Cc2ccccc2)CCO1", "note": "(stereo not drawn)", "inhibition": "3.41%"}
    ]}
  ]
}
